These results are taken from PubChem BioAssay (Tox21).

A short description of assay [1]: qHTS assay to identify small molecule agonists of the peroxisome proliferator-activated receptor delta (PPARd) signaling pathway - cell viability counter screen (AID 743211). Note: nearly all actives have a fitted effect of over 55% in size. In outline: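 Read-out: CellTiter-Glo luminescence, 30 min RT, measured in the same wells as the beta-lactamase reporter. Cells: GeneBLAzer PPAR delta UAS-bla HEK293H, 3000 cells/well, compound exposure 17 h at 37C.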

The target in assay [2] is Peroxisome proliferator-activated receptor delta (Homo sapiens) (UniProt Q03181). Nature of the assay: qHTS assay to identify small molecule agonists of the peroxisome proliferator-activated receptor delta (PPARd) signaling pathway (AID 743212; calls by dose curve). A digest of the protocol:
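Tox21 library screened in GeneBLAzer PPARd UAS-bla HEK293H cells. After compound treatment at 37 C, a FRET-based beta-lactamase substrate was applied for 2 h and fluorescence recorded.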

A short description of assay [3]: qHTS assay to identify small molecule antagonists of the peroxisome proliferator-activated receptor delta (PPARd) signaling pathway - cell viability counter screen (AID 743213). Note: nearly all actives have a fitted effect of over 50% in size. In outline:
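CellTiter-Glo was added to PPARd-bla HEK293H wells following 17 h compound treatment in the presence of 300 nM L165041. Luminescence was recorded after 30 min at room temperature.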

Assay [4] deals with Peroxisome proliferator-activated receptor delta (Homo sapiens) (UniProt Q03181). Nature of the assay: qHTS assay to identify small molecule antagonists of the peroxisome proliferator-activated receptor delta (PPARd) signaling pathway (AID 743215; active = well fitted inhibition curve with a large enough effect in the signal ratio in the repeat runs, not every such curve was filed as active; the % refers to the signal ratio;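 note: cells stimulated with agonist L165041 at 300 nM final during compound exposure; series mostly up to about 62 µM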). In outline:
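Here, a reporter line (HEK293H, beta-lactamase under a UAS) measures PPARd signaling. Compounds are tested against agonist L165041 at 300 nM final concentration over 17 h at 37 C, with fluorescence read after substrate.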

Assay [5] has as its target Bile acid receptor (Homo sapiens) (UniProt Q96RI1). Nature of the assay: qHTS assay to identify small molecule antagonists of the farnesoid-X-receptor (FXR) signaling pathway (AID 743217; active = well fitted inhibition curve with a large enough effect in the signal ratio in the repeat runs, not every such curve was filed as active; the % refers to the signal ratio). In outline: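 Test compounds are pin-transferred onto FXR-bla HEK 293T cells, then chenodeoxycholic acid is added at 50 uM final. After 16 h at 37 °C, LiveBLAzer B/G substrate is applied for 2 h at room temperature and fluorescence read.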

Assay [6] in a line: qHTS assay to identify small molecule agonists of the farnesoid-X-receptor (FXR) signaling pathway - cell viability counter screen (AID 743218). Note: nearly all actives have a fitted effect of over 45% in size. A digest of the protocol: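 Quantitative HTS counter screen measuring ATP-based viability via CellTiter-Glo luminescence in HEK 293T cells carrying a UAS-driven beta-lactamase reporter, after 16 h compound exposure at 37 C.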
Assay [7] has as its target Bile acid receptor (Homo sapiens) (UniProt Q96RI1). The experiment in a line: qHTS assay to identify small molecule agonists of the farnesoid-X-receptor (FXR) signaling pathway (AID 743220; active = well fitted activation curve with a large enough effect in the signal ratio in the repeat runs, not every such curve was filed as active; the % refers to the signal ratio). In outline: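 FXR-UAS-bla HEK 293T cells carrying a UAS-driven beta-lactamase reporter were plated for 5 h at 37C/5% CO2, then exposed to DMSO-dissolved Tox21 10K compounds for 16 h at 37C. A LiveBLAzer B/G FRET substrate was loaded for 2 h at room temperature before fluorescence reading.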

A short description of assay [8]: qHTS assay to identify small molecule antagonists of the farnesoid-X-receptor (FXR) signaling pathway - cell viability counter screen (AID 743221; active = well fitted cell-killing curve with a large enough effect in the repeat runs, not every such curve was filed as active; note: nearly all actives have a fitted effect of over 50% in size; note: potency is the fitted concentration of half-maximal effect). In outline:
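HEK 293T FXR-bla cells, 5 h pre-incubation; compound + CDCA 50 uM final, 16 h, 37 C; beta-lactamase FRET read first, then CellTiter-Glo luminescence, 30 min RT.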

Assay [9] concerns the target Vitamin D3 receptor (Homo sapiens) (UniProt P11473). Nature of the assay: qHTS assay to identify small molecule agonists of the vitamin D receptor (VDR) signaling pathway (AID 743222; calls by dose curve). A digest of the protocol: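 Tox21 cell reporter format: VDR-bla line, 16 h compound exposure in 5% CO2 at 37C, then fluorescence intensity after 2 h with LiveBLAzer B/G FRET substrate.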

Assay [10] has the same target. The experiment in a line: qHTS assay to identify small molecule antagonists of the vitamin D receptor (VDR) signaling pathway (AID 743223; active = well fitted inhibition curve with a large enough effect in the signal ratio in the repeat runs, not every such curve was filed as active; the % refers to the signal ratio). A digest of the protocol: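 Beta-lactamase reporter read-out: FRET substrate fluorescence after 2 h at room temperature, following 16 h exposure of VDR-bla cells to test compound plus 3 nM (final) 1alpha,25-dihydroxyvitamin D3 agonist at 37C.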

Assay [11] in a line: qHTS assay to identify small molecule agonists of the vitamin D receptor (VDR) signaling pathway - cell viability counter screen (AID 743224). Note: series mostly up to about 63 µM; nearly all actives have a fitted effect of over 50% in size. A digest of the protocol: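 CellTiter-Glo viability readout on VDR-bla cells, measured after 16 h of compound treatment at 37C in the same wells.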
Assay [12] can be described thus: qHTS assay to identify small molecule agonists of the NFkB signaling pathway - cell viability counter screen (AID 1159515; calls by dose curve; note: series mostly up to about 61 µM; nearly all actives have a fitted effect of over 55% in size). A digest of the protocol:
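Tox21 library compounds were tested for cytotoxicity against NFkB-bla ME-180 cells during a 5 hr exposure at 37 C. CellTiter-Glo luminescence served as the viability read-out.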

The nature of assay [13]: qHTS assay to identify small molecule agonists of the endoplasmic reticulum stress response signaling pathway (AID 1159516; active = well fitted activation curve with a large enough effect in the signal ratio in the repeat runs, not every such curve was filed as active; the % refers to the signal ratio). In outline: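 Fluorescence at 460 and 530 nm (405 nm excitation) reports beta-lactamase from an ER stress response element in HeLa cells treated 5 hr at 37 C.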
Assay [14] in a line: qHTS assay to identify small molecule agonists of the endoplasmic reticulum stress response signaling pathway - cell viability counter screen (AID 1159517; calls by dose curve; note: series mostly up to about 61 µM; nearly all actives have a fitted effect of over 50% in size). A digest of the protocol:
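In parallel with the ESRE reporter read, cytotoxicity was scored by CellTiter-Glo luminescence (30 min, room temperature) on HeLa ESRE-bla cells dosed for 5 hr.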

Assay [15] can be described thus: qHTS assay to identify small molecule antagonists of the retinoid-related orphan receptor gamma (ROR-gamma) signaling pathway - cell viability counter screen (AID 1159520). Note: nearly all actives have a fitted effect of over 50% in size. In outline: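 Tet-on ROR gamma CHO cells were given compounds for 2 hr, then doxycycline hyclate at 1 uM final, and incubated 16 hr at 37 C. Viability was measured as ATP content by CellTiter-Glo luminescence.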

Assay [16] concerns the target Nuclear receptor ROR-gamma (Homo sapiens) (UniProt P51449). Nature of the assay: qHTS assay to identify small molecule antagonists of the retinoid-related orphan receptor gamma (ROR-gamma) signaling pathway (AID 1159521). A digest of the protocol:
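Luminescence readout (ONE-Glo, 30 min RT) after 16 h doxycycline induction; loss of signal scored as antagonism. CHO cells with TET-inducible RORγ and RORE-LUC reporter; compounds added 2 h before 1 uM final doxycycline.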

The nature of assay [17]: qHTS assay to identify small molecule agonists of the AP-1 signaling pathway - cell viability counter screen (AID 1159525; calls by dose curve; note: nearly all actives have a fitted effect of over 55% in size). A digest of the protocol: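 Same-well cytotoxicity counter screen of the Tox21 10K library in ME-180 cells. The readout is ATP-dependent luminescence after 5 h compound treatment. Data are normalised to DMSO and tetra n-octyl ammonium bromide controls.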

Assay [18] is described as follows: qHTS assay to identify small molecule agonists of the AP-1 signaling pathway (AID 1159526; calls by dose curve).
Assay [19] is described as follows: qHTS assay to identify small molecule antagonists of the vitamin D receptor (VDR) signaling pathway - cell viability counter screen (AID 743225). Note: nearly all actives have a fitted effect of over 50% in size. A digest of the protocol: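 Viability counter screen run in the same wells as the beta-lactamase reporter assay: HEK 293T VDR-UAS-bla cells, 16 h compound exposure at 37C with 3 nM (final) 1-alpha,25-dihydroxyvitamin D3. CellTiter-Glo luminescence, 30 min, room temperature.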

Results filed as inconclusive are left out. The source made the active and inactive calls. Unless noted, calls come from the whole dose curve; as a rule, active = well fitted curve in the direction sought with a large enough effect in the repeat runs; inconclusive = weak or mixed curves; inactive = no such curve, though single readings can be large; an effect the other way counts as inactive or inconclusive.

Sequence of Bile acid receptor (Homo sapiens) (Q96RI1 whole entry, looked up): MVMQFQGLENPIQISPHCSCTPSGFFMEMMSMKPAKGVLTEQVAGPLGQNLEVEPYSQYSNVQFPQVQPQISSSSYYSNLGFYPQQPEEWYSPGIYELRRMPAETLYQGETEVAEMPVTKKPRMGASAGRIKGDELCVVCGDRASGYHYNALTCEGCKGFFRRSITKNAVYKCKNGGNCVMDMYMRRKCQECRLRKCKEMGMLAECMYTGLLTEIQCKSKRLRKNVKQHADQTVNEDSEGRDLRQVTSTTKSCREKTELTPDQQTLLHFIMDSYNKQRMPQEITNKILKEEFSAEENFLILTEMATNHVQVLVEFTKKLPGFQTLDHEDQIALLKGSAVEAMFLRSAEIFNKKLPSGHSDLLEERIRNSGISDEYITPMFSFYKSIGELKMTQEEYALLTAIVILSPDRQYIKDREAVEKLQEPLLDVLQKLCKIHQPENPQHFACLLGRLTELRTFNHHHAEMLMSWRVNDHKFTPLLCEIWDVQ
Sequence of Peroxisome proliferator-activated receptor delta (Homo sapiens) (Q03181 whole entry, looked up): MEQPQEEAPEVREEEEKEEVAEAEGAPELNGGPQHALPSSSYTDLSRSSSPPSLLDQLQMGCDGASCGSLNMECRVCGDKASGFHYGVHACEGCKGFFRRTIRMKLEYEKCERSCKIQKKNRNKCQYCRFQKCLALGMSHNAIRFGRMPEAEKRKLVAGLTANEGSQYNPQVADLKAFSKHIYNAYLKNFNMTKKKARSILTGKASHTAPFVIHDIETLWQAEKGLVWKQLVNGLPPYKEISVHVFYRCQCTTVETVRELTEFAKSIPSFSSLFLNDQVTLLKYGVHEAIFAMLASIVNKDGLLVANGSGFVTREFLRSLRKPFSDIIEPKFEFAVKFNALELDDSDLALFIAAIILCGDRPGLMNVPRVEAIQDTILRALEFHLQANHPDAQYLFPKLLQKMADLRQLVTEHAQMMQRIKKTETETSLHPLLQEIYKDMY
Sequence of Vitamin D3 receptor (Homo sapiens) (P11473 whole entry, looked up): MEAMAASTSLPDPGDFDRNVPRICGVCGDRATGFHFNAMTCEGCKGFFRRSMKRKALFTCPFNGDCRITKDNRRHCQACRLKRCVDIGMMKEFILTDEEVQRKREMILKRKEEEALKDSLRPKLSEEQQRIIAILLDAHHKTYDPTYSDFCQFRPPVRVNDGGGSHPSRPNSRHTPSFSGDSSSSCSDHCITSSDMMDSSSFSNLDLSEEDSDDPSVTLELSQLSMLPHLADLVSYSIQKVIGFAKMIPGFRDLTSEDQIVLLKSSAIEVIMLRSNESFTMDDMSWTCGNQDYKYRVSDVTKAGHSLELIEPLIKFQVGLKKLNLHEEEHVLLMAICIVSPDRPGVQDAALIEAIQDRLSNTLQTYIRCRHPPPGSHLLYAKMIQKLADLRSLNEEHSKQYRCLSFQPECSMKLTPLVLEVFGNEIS

Regarding `FC(F)(F)C(F)(F)C(F)(F)C(F)(F)C(F)(F)C(F)(F)CCI`, the Potency entry in assay [1], in [3], in [6], in [8], in [10] and in assay [11] was “inactive” in each case. In addition, the Potency entry in assay [12], in assay [13], in assay [15], in assay [16], in assay [17] and in [18] was “inactive” each time. Besides, the outcome in assay [2], in assay [4], in assay [5], in assay [7], in assay [9] and in [14] was inactive.

`OCC1CC2CC1C1CCC(CO)C21` (stereo unspecified): the Potency result in assay [1], in [3], in assay [10], in assay [11], in assay [19] and in assay [12] was “inactive” each time. Also, the Potency entry in assay [13], in assay [15], in assay [16], in assay [17] and in [18] was “inactive” in each case. Also, the compound was classed as inactive in assay [2], in [4], in assay [5], in assay [7], in assay [9] and in [14]. Moreover, the Potency in assay [8] is 24.5 µM (active).

Regarding `NC(=S)N/N=C/c1cccnc1`, the Potency result in assay [1], in assay [3], in assay [6], in assay [10], in [11] and in assay [19] was “inactive” in each case. Moreover, the Potency entry in [12], in [13], in assay [15], in [16], in assay [17] and in assay [18] was “inactive” in each case. For the same compound, the result in assay [2], in assay [4], in assay [9] and in [14] was inactive.

With `Cc1cccc(OCCOc2cccc(C)c2)c1`, the Potency entry in assay [1], in assay [3], in [6], in assay [11], in assay [12] and in [13] was “inactive” each time. Further, the Potency result in [15], in [16], in assay [17] and in assay [18] was “inactive” each time. Moreover, the call in assay [2], in assay [4] and in assay [14] was inactive.

With `CC(C)(C)c1ccc(S)cc1`, the Potency result in assay [1], in assay [3], in [6], in [8], in [10] and in assay [11] was “inactive” in each case. Also, the Potency result in assay [12], in assay [13], in [15], in [16], in assay [17] and in [18] was “inactive” each time. Further, the compound was called inactive in assay [2], in assay [4], in assay [9] and in assay [14].

As to `C=C(C)C(=O)OCCN(C)C`, the Potency entry in assay [1], in assay [3], in [6], in assay [8], in [19] and in assay [12] was “inactive” throughout. Further, the Potency result in assay [13], in [15], in [16], in [17] and in assay [18] was “inactive” in each case. The outcome in [2], in assay [4], in assay [9] and in assay [14] was inactive.

With `CCCCC(CC)(CO)CO`, the Potency entry in assay [1], in assay [3], in assay [6], in assay [8], in [10] and in [11] was “inactive” in each case. Further, the Potency entry in [19], in assay [12], in assay [13], in [15], in assay [16] and in assay [17] was “inactive” throughout. For the same compound, the Potency entry in assay [18] is “inactive”. Further, the call in [2], in [4], in assay [5], in [7], in assay [9] and in [14] was inactive.

In the case of `CCN(CC)CCc1nc(-c2ccccc2)no1`, the Potency entry in [1], in assay [3], in assay [6], in assay [8], in assay [11] and in assay [12] was “inactive” throughout. Besides, the Potency entry in [13], in [15], in [16], in assay [17] and in assay [18] was “inactive” each time. Moreover, the result in assay [2], in assay [4] and in assay [14] was inactive.

Regarding `Cc1ncsc1CCO`, the Potency entry in assay [1], in [3], in assay [6], in assay [8], in assay [11] and in assay [19] was “inactive” throughout. Moreover, the Potency entry in assay [12], in [13], in assay [15], in assay [16], in assay [17] and in [18] was “inactive” in each case. For the same compound, the compound was called inactive in assay [2], in [5], in assay [7], in assay [9] and in assay [14].
